Test results published in PMC7862700, “An all-to-all approach to the identification of sequence-specific readers for epigenetic DNA modifications on cytosine”.

Key:
Assay in all cases: DAPPL (digital affinity profiling via proximity ligation, sequencing); 10 mM Tris-HCl pH 7.5, 50 mM NaCl, 1 mM DTT, 4% glycerol, room temperature, 30 min; GST-TFs on glutathione beads, 16-mer random dsDNA library, 0.1% formaldehyde crosslink after washing; high values mean tight binding
FEV = target: T1, FEV (Homo sapiens, UniProt Q99581 1-238); settings: protein: recombinant; tags: N-terminal GST; dsDNA, one strand shown
T1 sequence: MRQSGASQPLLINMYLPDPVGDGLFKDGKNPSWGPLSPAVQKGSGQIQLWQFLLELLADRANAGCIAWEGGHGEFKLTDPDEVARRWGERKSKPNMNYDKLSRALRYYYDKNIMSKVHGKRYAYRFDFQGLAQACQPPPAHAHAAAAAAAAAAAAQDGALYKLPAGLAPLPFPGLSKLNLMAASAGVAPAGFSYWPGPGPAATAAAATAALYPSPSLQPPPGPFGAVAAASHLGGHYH
Summary of the method: (§1)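 Binding signal is each hexamer's read frequency for a factor divided by its frequency in the tag-only sample. The factors were GST-fused human transcription factors from yeast, captured on glutathione beads, DNA-barcoded and pooled with that sample. Pools were incubated with 200 nmole of a random double-stranded 16-mer DNA library in Tris/NaCl/DTT/glycerol buffer at room temperature for 30 min, then washed, crosslinked with 0.1% formaldehyde, proximity-ligated with BsaI/T4 ligase (1 h, 37 °C), PCR-amplified and sequenced on an Illumina NextSeq500.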

ETV5 = ETV5 (Homo sapiens, UniProt P41161 1-510); settings: protein: recombinant; tags: N-terminal GST; dsDNA, one strand shown
Summary of the method: as §1

HSF1 = HSF1 (Homo sapiens, UniProt Q00613 1-529); settings: protein: recombinant; tags: N-terminal GST; chain copies: 3; dsDNA, one strand shown
Summary of the method: as §1

ELF4 = ELF4 (Homo sapiens, UniProt Q99607 1-663); settings: protein: recombinant; tags: N-terminal GST; dsDNA, one strand shown
Summary of the method: as §1

ELK4 = target: T2, ELK4 (Homo sapiens, UniProt P28324-2 1-405); settings: protein: recombinant; tags: N-terminal GST; dsDNA, one strand shown
T2 sequence: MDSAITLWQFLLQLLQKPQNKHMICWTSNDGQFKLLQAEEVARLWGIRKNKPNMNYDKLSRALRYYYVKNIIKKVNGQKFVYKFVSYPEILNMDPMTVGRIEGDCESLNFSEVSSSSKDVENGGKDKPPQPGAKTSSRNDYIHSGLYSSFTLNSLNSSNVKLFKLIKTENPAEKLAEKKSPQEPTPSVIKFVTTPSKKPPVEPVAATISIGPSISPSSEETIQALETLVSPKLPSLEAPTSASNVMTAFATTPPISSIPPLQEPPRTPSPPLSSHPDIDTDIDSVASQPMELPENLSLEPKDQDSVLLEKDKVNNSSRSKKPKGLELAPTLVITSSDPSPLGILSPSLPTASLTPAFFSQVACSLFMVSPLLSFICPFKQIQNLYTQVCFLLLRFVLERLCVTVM
Summary of the method: as §1

ETV2 = target: T3, ETV2 (Homo sapiens, UniProt O00321 1-342); settings: protein: recombinant; tags: N-terminal GST; dsDNA, one strand shown
T3 sequence: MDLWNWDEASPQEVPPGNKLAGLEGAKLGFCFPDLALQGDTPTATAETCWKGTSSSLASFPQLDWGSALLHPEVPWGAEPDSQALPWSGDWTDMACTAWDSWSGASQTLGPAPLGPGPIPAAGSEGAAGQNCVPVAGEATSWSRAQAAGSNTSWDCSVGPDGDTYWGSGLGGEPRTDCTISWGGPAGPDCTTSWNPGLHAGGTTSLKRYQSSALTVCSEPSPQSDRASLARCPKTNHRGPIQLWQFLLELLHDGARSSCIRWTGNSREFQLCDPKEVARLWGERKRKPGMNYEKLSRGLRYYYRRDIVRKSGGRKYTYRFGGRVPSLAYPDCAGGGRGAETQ
Summary of the method: as §1

ELF3 = target: T4, ELF3 (Homo sapiens, UniProt P78545 1-371); settings: protein: recombinant; tags: N-terminal GST; dsDNA, one strand shown
T4 sequence: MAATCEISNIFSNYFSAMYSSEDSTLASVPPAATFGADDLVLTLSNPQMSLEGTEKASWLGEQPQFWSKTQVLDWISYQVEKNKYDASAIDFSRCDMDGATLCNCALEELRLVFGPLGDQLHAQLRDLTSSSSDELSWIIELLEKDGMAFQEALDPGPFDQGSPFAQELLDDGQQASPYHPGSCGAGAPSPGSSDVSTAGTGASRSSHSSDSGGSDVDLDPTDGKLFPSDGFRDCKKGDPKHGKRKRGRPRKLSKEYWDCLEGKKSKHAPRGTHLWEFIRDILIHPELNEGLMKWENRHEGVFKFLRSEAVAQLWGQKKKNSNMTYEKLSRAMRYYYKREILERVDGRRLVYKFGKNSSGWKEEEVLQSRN
Summary of the method: as §1

CRX = CRX (Homo sapiens, UniProt O43186 1-299); settings: protein: recombinant; tags: N-terminal GST; dsDNA, one strand shown
Summary of the method: as §1

ETV1 = ETV1 (Homo sapiens, UniProt P50549 1-477); settings: protein: recombinant; tags: N-terminal GST; dsDNA, one strand shown
Summary of the method: as §1

ERF = target: T5, ERF (Homo sapiens, UniProt P50548 1-548); settings: protein: recombinant; tags: N-terminal GST; dsDNA, one strand shown
T5 sequence: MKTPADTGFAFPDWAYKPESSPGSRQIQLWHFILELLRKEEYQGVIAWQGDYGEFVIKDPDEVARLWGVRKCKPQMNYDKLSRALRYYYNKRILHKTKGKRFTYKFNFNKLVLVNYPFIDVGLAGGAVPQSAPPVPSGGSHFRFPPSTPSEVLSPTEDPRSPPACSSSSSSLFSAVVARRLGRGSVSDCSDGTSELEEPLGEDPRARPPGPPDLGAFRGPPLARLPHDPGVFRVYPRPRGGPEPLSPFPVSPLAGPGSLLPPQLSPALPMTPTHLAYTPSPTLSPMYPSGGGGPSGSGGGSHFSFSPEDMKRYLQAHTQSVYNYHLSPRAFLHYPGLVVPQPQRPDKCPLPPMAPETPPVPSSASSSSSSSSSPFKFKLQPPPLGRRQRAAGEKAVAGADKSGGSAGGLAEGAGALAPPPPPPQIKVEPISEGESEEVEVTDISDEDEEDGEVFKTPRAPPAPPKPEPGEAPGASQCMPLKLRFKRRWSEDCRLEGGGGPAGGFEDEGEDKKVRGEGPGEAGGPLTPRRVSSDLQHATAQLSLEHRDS
Summary of the method: as §1

ETV3L = target: T6, ETV3L (Homo sapiens, UniProt Q6ZN32 1-361); settings: protein: recombinant; tags: N-terminal GST; dsDNA, one strand shown
T6 sequence: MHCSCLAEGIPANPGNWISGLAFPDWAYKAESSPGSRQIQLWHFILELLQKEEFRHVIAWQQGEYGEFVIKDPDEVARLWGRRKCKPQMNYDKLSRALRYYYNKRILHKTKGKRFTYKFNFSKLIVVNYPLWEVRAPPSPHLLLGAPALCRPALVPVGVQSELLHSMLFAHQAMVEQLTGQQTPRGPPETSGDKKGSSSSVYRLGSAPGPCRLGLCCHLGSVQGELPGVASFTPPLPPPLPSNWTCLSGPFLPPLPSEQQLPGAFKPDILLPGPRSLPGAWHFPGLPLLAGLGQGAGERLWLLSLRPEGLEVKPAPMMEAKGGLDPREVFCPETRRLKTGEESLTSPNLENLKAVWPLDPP
Summary of the method: as §1

ETS2 = target: T7, ETS2 (Homo sapiens, UniProt P15036 1-469); settings: protein: recombinant; tags: N-terminal GST; dsDNA, one strand shown
T7 sequence: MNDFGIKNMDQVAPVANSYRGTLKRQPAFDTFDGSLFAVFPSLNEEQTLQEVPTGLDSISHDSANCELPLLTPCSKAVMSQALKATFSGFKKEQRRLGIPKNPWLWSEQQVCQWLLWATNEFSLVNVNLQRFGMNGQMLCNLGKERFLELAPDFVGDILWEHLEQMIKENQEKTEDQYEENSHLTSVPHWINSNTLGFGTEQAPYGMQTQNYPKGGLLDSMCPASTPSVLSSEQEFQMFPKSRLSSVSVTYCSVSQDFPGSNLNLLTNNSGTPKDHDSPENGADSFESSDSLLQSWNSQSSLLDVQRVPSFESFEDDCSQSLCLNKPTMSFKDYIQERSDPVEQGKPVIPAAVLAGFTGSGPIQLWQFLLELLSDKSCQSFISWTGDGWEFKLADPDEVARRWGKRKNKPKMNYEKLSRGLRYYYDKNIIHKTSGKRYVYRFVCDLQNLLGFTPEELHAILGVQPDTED
Summary of the method: as §1

SPDEF = target: T8, SPDEF (Homo sapiens, UniProt O95238 1-335); settings: protein: recombinant; tags: N-terminal GST; dsDNA, one strand shown
T8 sequence: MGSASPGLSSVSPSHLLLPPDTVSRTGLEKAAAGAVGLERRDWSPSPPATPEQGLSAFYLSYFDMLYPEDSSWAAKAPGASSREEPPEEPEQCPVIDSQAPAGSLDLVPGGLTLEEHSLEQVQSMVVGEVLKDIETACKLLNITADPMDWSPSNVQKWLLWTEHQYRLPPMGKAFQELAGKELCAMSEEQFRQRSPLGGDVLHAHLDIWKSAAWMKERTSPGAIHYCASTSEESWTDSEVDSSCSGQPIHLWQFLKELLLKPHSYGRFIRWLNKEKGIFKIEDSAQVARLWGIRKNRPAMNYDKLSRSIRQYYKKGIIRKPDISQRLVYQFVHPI
Summary of the method: as §1

ETV7 = target: T9, ETV7 (Homo sapiens, UniProt Q9Y603 1-341); settings: protein: recombinant; tags: N-terminal GST; dsDNA, one strand shown
T9 sequence: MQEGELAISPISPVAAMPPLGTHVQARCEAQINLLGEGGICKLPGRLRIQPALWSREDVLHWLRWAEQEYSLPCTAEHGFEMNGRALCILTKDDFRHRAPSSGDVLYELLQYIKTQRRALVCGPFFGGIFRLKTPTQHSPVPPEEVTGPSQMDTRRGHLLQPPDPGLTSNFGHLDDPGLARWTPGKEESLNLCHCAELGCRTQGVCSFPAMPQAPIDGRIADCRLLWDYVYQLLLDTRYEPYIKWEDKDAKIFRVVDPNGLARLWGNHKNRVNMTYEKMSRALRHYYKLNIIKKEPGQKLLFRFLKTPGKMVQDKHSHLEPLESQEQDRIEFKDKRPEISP
Summary of the method: as §1

ELF5 = target: T10, ELF5 (Homo sapiens, UniProt Q9UKW6-2 1-255); settings: protein: recombinant; tags: N-terminal GST; dsDNA, one strand shown
T10 sequence: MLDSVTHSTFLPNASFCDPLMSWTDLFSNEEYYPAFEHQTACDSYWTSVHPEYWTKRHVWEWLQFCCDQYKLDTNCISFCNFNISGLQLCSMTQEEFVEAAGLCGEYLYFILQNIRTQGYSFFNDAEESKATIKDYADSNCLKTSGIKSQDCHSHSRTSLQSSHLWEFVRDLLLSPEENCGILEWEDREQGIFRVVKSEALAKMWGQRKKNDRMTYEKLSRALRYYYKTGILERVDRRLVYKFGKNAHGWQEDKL
Summary of the method: as §1

ETV3 = target: T11, ETV3 (Homo sapiens, UniProt P41162-2 1-143); settings: protein: recombinant; tags: N-terminal GST; dsDNA, one strand shown
T11 sequence: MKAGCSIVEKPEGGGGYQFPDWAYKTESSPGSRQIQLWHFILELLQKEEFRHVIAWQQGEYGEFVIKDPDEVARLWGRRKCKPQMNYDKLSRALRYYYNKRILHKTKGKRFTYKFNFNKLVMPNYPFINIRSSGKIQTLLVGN
Summary of the method: as §1

ETV6 = ETV6 (Homo sapiens, UniProt P41212 1-452); settings: protein: recombinant; tags: N-terminal GST; dsDNA, one strand shown
Summary of the method: as §1

ELF4, sequence (Q99607 whole entry): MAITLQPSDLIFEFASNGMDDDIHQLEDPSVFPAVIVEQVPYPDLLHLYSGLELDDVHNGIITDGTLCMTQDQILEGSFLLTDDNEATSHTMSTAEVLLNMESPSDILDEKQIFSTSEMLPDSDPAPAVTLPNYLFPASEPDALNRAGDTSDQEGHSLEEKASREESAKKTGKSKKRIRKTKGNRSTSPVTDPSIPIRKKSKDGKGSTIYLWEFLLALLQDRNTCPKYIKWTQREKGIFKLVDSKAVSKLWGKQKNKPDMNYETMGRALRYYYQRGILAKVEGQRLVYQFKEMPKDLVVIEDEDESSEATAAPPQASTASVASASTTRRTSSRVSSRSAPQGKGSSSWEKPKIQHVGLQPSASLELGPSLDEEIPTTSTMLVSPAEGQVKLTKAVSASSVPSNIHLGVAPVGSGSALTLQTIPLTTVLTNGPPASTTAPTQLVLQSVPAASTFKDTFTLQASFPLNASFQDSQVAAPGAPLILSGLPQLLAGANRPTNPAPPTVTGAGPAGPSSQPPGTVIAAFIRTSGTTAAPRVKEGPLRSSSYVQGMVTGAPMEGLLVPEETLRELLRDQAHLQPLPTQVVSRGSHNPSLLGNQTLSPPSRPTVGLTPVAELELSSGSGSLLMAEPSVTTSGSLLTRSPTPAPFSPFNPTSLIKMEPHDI
HSF1, sequence (Q00613 whole entry): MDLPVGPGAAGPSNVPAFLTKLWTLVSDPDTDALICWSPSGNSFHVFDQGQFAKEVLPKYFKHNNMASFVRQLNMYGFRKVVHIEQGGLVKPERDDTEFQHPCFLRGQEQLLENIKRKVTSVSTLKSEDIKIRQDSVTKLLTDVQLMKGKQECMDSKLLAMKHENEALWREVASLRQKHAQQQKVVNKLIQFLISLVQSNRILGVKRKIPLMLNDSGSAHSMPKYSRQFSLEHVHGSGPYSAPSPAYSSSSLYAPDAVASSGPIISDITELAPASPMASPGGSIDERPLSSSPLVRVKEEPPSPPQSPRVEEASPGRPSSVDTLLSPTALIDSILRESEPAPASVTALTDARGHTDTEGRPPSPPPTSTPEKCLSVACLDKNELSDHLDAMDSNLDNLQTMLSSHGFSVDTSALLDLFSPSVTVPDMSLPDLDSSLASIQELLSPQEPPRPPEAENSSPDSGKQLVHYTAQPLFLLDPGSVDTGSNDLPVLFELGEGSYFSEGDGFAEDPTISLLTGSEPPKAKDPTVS
CRX, sequence (O43186 whole entry): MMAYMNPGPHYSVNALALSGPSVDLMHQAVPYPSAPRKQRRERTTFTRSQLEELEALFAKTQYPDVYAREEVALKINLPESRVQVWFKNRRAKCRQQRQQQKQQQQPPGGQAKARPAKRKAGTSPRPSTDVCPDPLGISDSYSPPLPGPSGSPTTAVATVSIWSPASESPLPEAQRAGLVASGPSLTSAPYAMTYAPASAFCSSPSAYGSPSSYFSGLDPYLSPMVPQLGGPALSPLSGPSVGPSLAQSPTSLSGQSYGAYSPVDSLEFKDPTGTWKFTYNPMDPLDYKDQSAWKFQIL
ETV5, sequence (P41161 whole entry): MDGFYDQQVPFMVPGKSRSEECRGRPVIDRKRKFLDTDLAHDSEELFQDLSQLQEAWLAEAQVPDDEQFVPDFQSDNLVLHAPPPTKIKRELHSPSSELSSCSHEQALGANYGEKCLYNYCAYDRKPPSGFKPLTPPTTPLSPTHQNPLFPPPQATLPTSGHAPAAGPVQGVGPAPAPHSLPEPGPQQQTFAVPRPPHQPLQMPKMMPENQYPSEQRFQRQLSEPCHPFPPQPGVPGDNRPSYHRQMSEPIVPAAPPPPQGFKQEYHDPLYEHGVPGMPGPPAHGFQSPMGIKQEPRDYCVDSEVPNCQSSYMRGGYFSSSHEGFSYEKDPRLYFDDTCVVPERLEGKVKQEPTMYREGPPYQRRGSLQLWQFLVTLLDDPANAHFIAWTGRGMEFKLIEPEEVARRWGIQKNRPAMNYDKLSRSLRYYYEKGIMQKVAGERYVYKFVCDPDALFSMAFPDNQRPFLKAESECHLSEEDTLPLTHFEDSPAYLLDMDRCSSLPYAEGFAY
ETV1, sequence (P50549 whole entry): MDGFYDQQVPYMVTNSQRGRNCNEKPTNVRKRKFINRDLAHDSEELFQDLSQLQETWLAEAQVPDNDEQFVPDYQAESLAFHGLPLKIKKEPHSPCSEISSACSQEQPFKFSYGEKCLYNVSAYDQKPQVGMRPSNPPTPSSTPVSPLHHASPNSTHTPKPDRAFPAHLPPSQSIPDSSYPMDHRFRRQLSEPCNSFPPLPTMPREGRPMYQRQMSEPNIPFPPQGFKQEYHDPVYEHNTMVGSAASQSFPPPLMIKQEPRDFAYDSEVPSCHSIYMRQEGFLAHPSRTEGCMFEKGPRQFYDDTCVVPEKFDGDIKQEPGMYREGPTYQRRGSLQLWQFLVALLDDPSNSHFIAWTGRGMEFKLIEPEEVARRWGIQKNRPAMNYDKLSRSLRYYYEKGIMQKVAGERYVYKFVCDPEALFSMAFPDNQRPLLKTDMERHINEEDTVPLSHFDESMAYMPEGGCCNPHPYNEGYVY
ETV6, sequence (P41212 whole entry): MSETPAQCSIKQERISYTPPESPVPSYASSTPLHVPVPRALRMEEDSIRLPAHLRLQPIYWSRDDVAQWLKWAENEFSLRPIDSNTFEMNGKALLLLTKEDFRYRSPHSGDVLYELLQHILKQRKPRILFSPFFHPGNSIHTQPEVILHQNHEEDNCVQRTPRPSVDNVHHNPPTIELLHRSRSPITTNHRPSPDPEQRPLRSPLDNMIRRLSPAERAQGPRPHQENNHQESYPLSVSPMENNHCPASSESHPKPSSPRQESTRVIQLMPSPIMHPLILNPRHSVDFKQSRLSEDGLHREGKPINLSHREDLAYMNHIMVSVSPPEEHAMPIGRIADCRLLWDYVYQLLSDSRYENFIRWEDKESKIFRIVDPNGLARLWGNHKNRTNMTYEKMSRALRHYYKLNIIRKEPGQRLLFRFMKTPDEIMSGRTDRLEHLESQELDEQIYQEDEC

Sequence | binding signal (FEV) | binding signal (ETV5) | binding signal (HSF1) | binding signal (ELF4) | binding signal (ELK4) | binding signal (ETV2) | binding signal (ELF3) | binding signal (CRX) | binding signal (ETV1) | binding signal (ERF) | binding signal (ETV3L) | binding signal (ETS2) | binding signal (SPDEF) | binding signal (ETV7) | binding signal (ELF5) | binding signal (ETV3) | binding signal (ETV6)
CTAGTA | 1.04 fold enrichment (6-mer frequency, TF over GST control) | 1.08 fold enrichment (6-mer frequency, TF over GST control) | 1.86 fold enrichment (6-mer frequency, TF over GST control) | 1.07 fold enrichment (6-mer frequency, TF over GST control) | 1.09 fold enrichment (6-mer frequency, TF over GST control) | 1.1 fold enrichment (6-mer frequency, TF over GST control) | 1.18 fold enrichment (6-mer frequency, TF over GST control) | 1.38 fold enrichment (6-mer frequency, TF over GST control) | 1.04 fold enrichment (6-mer frequency, TF over GST control) | 1.17 fold enrichment (6-mer frequency, TF over GST control) | 1.08 fold enrichment (6-mer frequency, TF over GST control) | 1.18 fold enrichment (6-mer frequency, TF over GST control) | 1.11 fold enrichment (6-mer frequency, TF over GST control) | 1.11 fold enrichment (6-mer frequency, TF over GST control) | 1.08 fold enrichment (6-mer frequency, TF over GST control) | 1.13 fold enrichment (6-mer frequency, TF over GST control) | 1.12 fold enrichment (6-mer frequency, TF over GST control)
TCAAAG | 1.1 fold enrichment (6-mer frequency, TF over GST control) | 1.08 fold enrichment (6-mer frequency, TF over GST control) | 1.17 fold enrichment (6-mer frequency, TF over GST control) | 1.14 fold enrichment (6-mer frequency, TF over GST control) | 1.21 fold enrichment (6-mer frequency, TF over GST control) | 1.03 fold enrichment (6-mer frequency, TF over GST control) | 1.16 fold enrichment (6-mer frequency, TF over GST control) | 1.32 fold enrichment (6-mer frequency, TF over GST control) | 1.13 fold enrichment (6-mer frequency, TF over GST control) | 1.08 fold enrichment (6-mer frequency, TF over GST control) | 1.12 fold enrichment (6-mer frequency, TF over GST control) | 1.12 fold enrichment (6-mer frequency, TF over GST control) | 1.01 fold enrichment (6-mer frequency, TF over GST control) | 1.1 fold enrichment (6-mer frequency, TF over GST control) | 1.04 fold enrichment (6-mer frequency, TF over GST control) | 1.07 fold enrichment (6-mer frequency, TF over GST control) | 1.09 fold enrichment (6-mer frequency, TF over GST control)
